Screens: PubChem BioAssay, National Center for Advancing Translational Sciences (NCATS)
BRCA1 expr up: qHTS Assay to Identify Small Molecule Activators of BRCA1 Expression; AID 624202, 2012; actives 1.1% (n = 380,000); Potency, µM (top dose mostly 46.1 µM), for the others: top-dose activation, most hits filed as activators; MCF7-BRCA1-FFLuc reporter, luminescence, 48 h; response scale: scaled: vehicle 0%, 10 µM genistein 100%; also: nearly all actives have a fitted effect of over 80% in size
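Luminescence from a BRCA1-driven firefly luciferase in MCF7 cells was read after 48 h compound exposure at 37 C. Data normalized against DMSO and a 10microM genistein activation control, then curve-fitted across the titration.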
USP1-UAF1 inh: Inhibitors of USP1/UAF1: Primary Screen | Ubiquitin carboxyl-terminal hydrolase 1 (Homo sapiens), O94782 | recombinant USP1/UAF1, Ub-Rhodamine cleavage fluorescence | Potency, µM (series often up to 57.1 µM), for inactives: at the highest dose activity change, negative = inhibition, usual class: inhibitors | actives 0.23% (n = 390,000); also: % is scaled to controls: 0 for no effect and ±100 for the full control effect; nearly all actives have a fitted effect of over 60% in size
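USP1/UAF1 complex at 1 nM was preincubated with compound for 15 min at room temperature, then Ub-Rho substrate (150nM final) was added. Fluorescence (480/540 nm) was read kinetically, 6 reads every 60 seconds.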
EPAC2 agonist: qHTS for Agonist of cAMP-regulated guanine nucleotide exchange factor 4 (EPAC2): primary screen; Potency, µM (series often up to 154 µM), for the others: at the highest dose activation, actives largely listed as activators; Rap guanine nucleotide exchange factor 4 (Homo sapiens), Q8WZA2; EPAC2 activation, biochemical qHTS; response scale: 100% = 6.5 mM cAMP response; actives 0.079% (n = 360,000); AID 720711, 2013; also: nearly all actives have a fitted effect of over 50% in size
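Readout is BODIPY fluorescence (480 nm excitation, 540 nm emission), which falls as labeled GDP is exchanged off Rap1B. EPAC2 at 100 nM acted on 250 nM RAP1B-BODIPY-GDP with 50 uM GDP present.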
EPAC2 antagonist: qHTS for Antagonist of cAMP-regulated guanine nucleotide exchange factor 2 (EPAC2): primary screen | actives 0.18% (n = 360,000) | Potency, µM (titrated, usually from 114 µM), for inactives: at the highest dose activity, negative = inhibition, usual class: inhibitors | EPAC2 GEF exchange of Rap1B-BODIPY-GDP, fluorescence | Rap guanine nucleotide exchange factor 4 (Homo sapiens), Q8WZA2; also: % is scaled to controls: 0 for no effect and ±100 for the full control effect; nearly all actives have a fitted effect of over 45% in size
EPAC1 agonist: qHTS for Agonist of cAMP-regulated guanine nucleotide exchange factor 3 (EPAC1): primary screen. actives 0.073% (n = 360,000). Potency, µM (top dose mostly 154 µM), inactives show top-dose activation, most hits filed as activators. EPAC1 agonist qHTS, biochemical assay; response scale: 100% = response to 6.5 mM cAMP. AID 720707, 2013; also: nearly all actives have a fitted effect of over 60% in size
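Nucleotide exchange assay: 100 nM EPAC1 with 250 nM Rap1B loaded with BODIPY-GDP and 50 uM GDP, room temperature. Fluorescence (480/540 nm) read every 5 min for 30 min; signal change normalized to 6.5 mM cAMP as full agonist.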
EPAC1 antagonist: qHTS for Antagonist of cAMP-regulated guanine nucleotide exchange factor 3 (EPAC1): primary screen | Rap guanine nucleotide exchange factor 3 (Homo sapiens), O95398 | EPAC1 GEF assay, Rap1b-BODIPY-GDP exchange fluorescence | Potency, µM (series often up to 115 µM), without a hit: top-dose activity change, negative = inhibition, usual class: inhibitors | actives 0.14% (n = 360,000) | AID 720709, 2013;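 also: plate controls were vehicle for no effect and positive control for full effect; nearly all actives have a fitted effect of over 50% in size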
* hit, by the source's call; ? = inconclusive; . = no result shown. Sampled rows, rich in hits. Any-hit rate of the full collection: about 1.4%. Calls follow the shape of the dose curve; as a rule, active = well fitted curve in the direction sought with a large enough effect; inconclusive = small, poorly fitted or top-dose-only effect, or another doubt; inactive = no such curve, though single readings can be large; an effect the other way counts as inactive or inconclusive. Potency is read from the fitted curve at half-maximal effect.

SMILES | BRCA1 expr up | USP1-UAF1 inh | EPAC2 agonist | EPAC2 antagonist | EPAC1 agonist | EPAC1 antagonist
CC(C)C[C@H]1C(=O)N2CCC[C@H]2[C@]2(O)O[C@](NC(=O)[C@@H]3C=C4c5cccc6[nH]cc(c56)C[C@H]4N(C)C3)(C(C)C)C(=O)N12 | 2.7% | 17.8µM* | 7.3% | 5.5% | -20.9% | 16.0%
Cc1ccc(N2C(=O)NC(=O)/C(=C\C=C\c3ccco3)C2=O)cc1 | -50.3% | -18.1% | 4.9% | 11.7% | -5.5% | ?
Cc1ccc(C=C2C(Cl)=C(Cl)C(Cl)=C2Cl)cc1 | -3.4% | -17.7% | -11.1% | 0.2% | -5.3% | ?
CCSc1nnc(NC(=O)c2cccn(Cc3ccccc3Cl)c2=O)s1 | 16.3% | -13.5% | . | . | . | .
O=C1NC(=O)N(Cc2ccco2)C(=O)/C1=C/C=C/c1ccco1 | 0.0% | -12.1% | -6.2% | -0.8% | 13.3% | 56.2µM*
NC1=C(Br)C(=O)c2ccccc2C1=O | -98.4% | 8.91µM* | 9.5% | -12.0% | 2.7% | 2.6%
Cc1ccc(C(C#N)=Cc2ccc3c(c2)OCO3)cc1 | ? | 1.3% | 5.0% | -16.5% | -4.8% | -23.3%
[Hg+][c]1ccccc1 | -43.6% | . | . | . | . | .
O=C1NC(=O)N(c2ccccc2)C(=O)/C1=C/C=C/c1ccco1 | -66.1% | -12.1% | 5.5% | 3.5% | 6.9% | -16.3%
O=C(C1CC(c2ccc(Cl)c(Cl)c2)=NO1)N1CCC2(CC1)OCCO2 (configuration not stated) | 8.91µM* | 3.5% | 3.6% | -1.9% | 3.7% | 10.4%
O=C(O)CSCC(=O)N(Cc1ccccc1)c1nc(-c2ccccc2)c(-c2ccccc2)s1 | 0.3% | ? | 19.2% | ? | 18.4% | ?
COc1ccc2[nH]c3c(c2c1)CCN1C(=O)C(CC(=O)NCc2cccc(C(F)(F)F)c2)C[C@H](C(=O)N2CCCCC2)[C@@]31C (some centres not stated) | -57.3% | ? | -8.1% | -7.2% | -11.4% | -20.7%
Cc1ccccc1N(CC(=O)NC1CCCC1)C(=O)c1csnn1 | 10.3% | -9.7% | 3.8% | 0.6% | -3.5% | ?
O=C1C(=O)c2ccccc2-c2ccccc21 | -79.0% | 1µM* | 21.3% | ? | -17.2% | 8.91µM*
Cc1nc(-c2cccc(NC(=O)c3ccc(Cl)c(S(=O)(=O)N4CCCC4)c3)c2)cs1 | -50.9% | ? | 13.6% | 29.1% | -16.6% | 10.2%
O=C(C1CC(c2ccc(F)cc2)=NO1)N1CCC2(CC1)OCCO2 (configuration not stated) | 7.94µM* | -10.4% | 1.1% | 1.8% | 5.3% | 4.0%
O=C(CN1CCCC1)Nc1ccc(NC(=O)Nc2ccccc2)cc1 | 2.82µM* | -20.3% | 7.7% | 5.9% | 17.8% | 0.0%
O=C(CSc1nnc(NC(=O)c2ccccc2F)s1)NCc1ccc(F)cc1 | 5.01µM* | -23.8% | 1.9% | 1.1% | -10.6% | -9.9%
CCOC(=O)c1ccc(N2Cc3ccccc3C2=NC(=O)c2cccc([N+](=O)[O-])c2)cc1 | 5.01µM* | -20.3% | 0.0% | -7.7% | 6.4% | -12.0%
